# Values joined by “and” are separate entries in the source; they are usually repeats but may differ in a detail not shown here. Equal entries are not always repeated. Records with an inconclusive call do not appear. Where a call stands in place of a potency, no number is given. The source holds several records for some structures; these can differ, active in one and inactive in another. Active and inactive are the calls of the source. Unless noted, the call rests on the fitted dose curve; in most records, active means well fitted curve in the direction sought with a large enough effect in the repeat runs; inconclusive means weak or mixed curves; inactive means no such curve, though single readings can be large; an effect the other way counts as inactive or inconclusive.
# What was measured:
# [1] = qHTS assay for small molecules that induce genotoxicity in human embryonic kidney cells expressing luciferase-tagged ATAD5 (AID 651632); further: nearly all actives have a fitted effect of over 15% in size
# How it was run: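 A rise in luciferase signal from ATAD5-tagged HEK293T cells marks genetic stress. Cells were exposed to compounds for 16 hr at 37C, 5% CO2, then luciferase was quantified after a 30 min room-temperature incubation with Amplite.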
# [2] = qHTS assay for small molecule agonists of the p53 signaling pathway - cell viability (AID 651633; calls by dose curve;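 further: p53RE-bla HCT reporter cells with a stable beta-lactamase p53 reporter; series mostly up to about 83 µM; nearly all actives have a fitted effect of over 30% in size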)
# How it was run: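 p53RE-bla cells, seeded at 4,000 per well and rested 5 h at 37 C/5% CO2, received compounds in DMSO for 16 h at 37 C. CellTiter-Glo was then added, and luminescence was read after 30 min at room temperature to gauge cytotoxicity.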
# [3] = qHTS assay for small molecule disruptors of the mitochondrial membrane potential - cell viability (AID 720634; calls by dose curve;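 further: human HepG2 liver cancer cells; series mostly up to about 83 µM; nearly all actives have a fitted effect of over 20% in size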)
# How it was run: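 Cytotoxicity was quantified from ATP content by CellTiter-Glo luminescence in the same wells as the MMP dye read-out. HepG2 (2,000 cells/well) were plated overnight and exposed to compounds for 1 hr at 37 C.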
# [4] = qHTS assay for small molecule disruptors of the mitochondrial membrane potential (AID 720635); further: potency means the concentration at half of the fitted maximal effect
# How it was run: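 HepG2 cells (2,000/well) attached overnight at 37C, then took compound for 1 hr at 37C, 5% CO2. Mito-MPS dye was added for 30 min; fluorescence was read at 490/535 nm (monomers) and 540/590 nm (aggregates).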
# [5] = qHTS assay to test for compound auto fluorescence at 590 nm (red) in HepG2 cells (AID 720674)
# How it was run: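 Intrinsic compound fluorescence in the red window (Ex/Em 540/590 nm) is measured in attached HepG2 cells exposed for 1 hr, DMSO vehicle as baseline, benchmarked to Rose Bengal sodium.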
# [6] = qHTS assay to test for compound auto fluorescence at 535 nm (green) in HepG2 cells (AID 720675)
# [7] = qHTS assay to test for compound auto fluorescence at 590 nm (red) in HEK293 cells (AID 720679)
# How it was run: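 Red-channel autofluorescence (Ex/Em 540/590 nm; Rose Bengal sodium reference) was measured after overnight 37C, 5% CO2 exposure of attached HEK293 cells, 2,000 per well in medium with 10% dialyzed FBS.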
# [8] = qHTS assay to test for compound auto fluorescence at 535 nm (green) in HEK293 cells (AID 720680)
# [9] = qHTS assay to test for compound auto fluorescence at 460 nm (blue) in HEK293 cell free culture (AID 720681)
# How it was run: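 Test compounds were pinned into cell-free culture medium (DMEM with 10% FBS) and fluorescence was read directly at Ex/Em 405/460 nm. Signals were expressed as fluorescence equivalents of triamterene, with DMSO vehicle as control.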
# [10] = qHTS assay to test for compound auto fluorescence at 535 nm (green) in HEK293 cell free culture (AID 720682)
# How it was run: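 Intrinsic compound fluorescence is measured in culture medium containing 10% FBS, with excitation at 485 nm and detection at 535 nm, referenced to fluorescein.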
# [11] = qHTS assay to test for compound auto fluorescence at 590 nm (red) in HEK293 cell free culture (AID 720683)
# How it was run: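 Tox21 10K library compounds were pinned into cell-free DMEM with 10% FBS and fluorescence was read at excitation 540 nm. Activity is expressed as Rose Bengal sodium equivalency.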
# [12] = qHTS assay to test for compound auto fluorescence at 590 nm (red) in HepG2 cell free culture (AID 720684)
# How it was run: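 Readout: intrinsic compound fluorescence at 590 nm emission after 540 nm excitation, scaled to Rose Bengal sodium. Matrix was cell-free MEM with 10% FBS; DMSO vehicle wells served as control.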
# [13] = qHTS assay to test for compound auto fluorescence at 460 nm (blue) in HepG2 cell free culture (AID 720685)
# How it was run: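 Cell-free plates of MEM plus 10% FBS received 23 nL compound or DMSO vehicle; blue-channel (405/460 nm) intensity scored against triamterene as reference fluorophore.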
# [14] = qHTS assay to test for compound auto fluorescence at 535 nm (green) in HepG2 cell free culture (AID 720686)
# [15] = qHTS assay to test for compound auto fluorescence at 460 nm (blue) in HepG2 cells (AID 720687)
# How it was run: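 Cells (2,000/well in MEM with 10% FBS) attached overnight at 37 C, then were exposed to compound or DMSO for 1 hr at 37 C, 5% CO2. Fluorescence read at Ex/Em 405/460 nm, expressed as triamterene-equivalent signal.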
# [16] = target: Glucocorticoid receptor (Homo sapiens) (UniProt P04150); experiment: qHTS assay to identify small molecule agonists of the glucocorticoid receptor (GR) signaling pathway (AID 720691; active means well fitted activation curve with a large enough effect in the signal ratio in the repeat runs, not every such curve was filed as active; the % refers to the signal ratio)
# Chain of Glucocorticoid receptor (Homo sapiens) (P04150 whole entry, looked up): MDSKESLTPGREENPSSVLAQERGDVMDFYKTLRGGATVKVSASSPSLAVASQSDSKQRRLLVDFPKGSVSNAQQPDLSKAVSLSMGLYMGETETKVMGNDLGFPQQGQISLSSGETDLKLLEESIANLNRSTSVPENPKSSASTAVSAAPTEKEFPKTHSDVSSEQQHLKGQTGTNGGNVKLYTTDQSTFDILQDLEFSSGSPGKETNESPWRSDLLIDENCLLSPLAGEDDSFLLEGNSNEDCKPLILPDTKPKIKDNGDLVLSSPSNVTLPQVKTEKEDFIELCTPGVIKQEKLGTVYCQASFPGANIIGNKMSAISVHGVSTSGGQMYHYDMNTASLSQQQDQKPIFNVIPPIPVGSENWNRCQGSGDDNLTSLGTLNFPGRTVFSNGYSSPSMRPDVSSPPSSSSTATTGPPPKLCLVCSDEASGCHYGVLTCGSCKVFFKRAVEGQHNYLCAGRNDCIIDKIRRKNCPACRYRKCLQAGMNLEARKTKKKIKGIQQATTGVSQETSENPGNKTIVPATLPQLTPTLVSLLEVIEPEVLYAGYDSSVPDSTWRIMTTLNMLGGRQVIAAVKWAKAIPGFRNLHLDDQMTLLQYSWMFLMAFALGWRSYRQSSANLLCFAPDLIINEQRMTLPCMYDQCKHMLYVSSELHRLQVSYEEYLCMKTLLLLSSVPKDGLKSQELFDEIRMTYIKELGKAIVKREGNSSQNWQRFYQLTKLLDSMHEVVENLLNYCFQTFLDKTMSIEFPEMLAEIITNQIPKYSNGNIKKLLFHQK
# How it was run: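 Agonist-mode qHTS in HeLa cells stably expressing a glucocorticoid-response-element beta-lactamase reporter. Fluorescence intensity read with FRET substrate (2 h, room temperature) after 18 h compound treatment at 37 C.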
# [17] = target: Glucocorticoid receptor (Homo sapiens) (UniProt P04150); experiment: qHTS assay to identify small molecule antagonists of the glucocorticoid receptor (GR) signaling pathway (AID 720692; active means well fitted inhibition curve with a large enough effect in the signal ratio in the repeat runs, not every such curve was filed as active; the % refers to the signal ratio)
# How it was run: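 Inhibition of dexamethasone-driven (5 nM final) beta-lactamase expression was measured in GRE-reporter HeLa cells over 18 h at 37C. Fluorescence was read after 2 h with the B/G FRET substrate at room temperature.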
# [18] = qHTS assay for small molecules that induce genotoxicity in human embryonic kidney cells expressing luciferase-tagged ATAD5 - cell viability (AID 651634; calls by dose curve; further: nearly all actives have a fitted effect of over 25% in size)
# How it was run: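 Cytotoxicity counter-readout: after 15.5 hr compound treatment at 37C, live-cell protease activity in ATAD5-luciferase HEK293T cells measured by CellTiter-Fluor fluorescence, 30 min development at 37C.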
# [19] = qHTS assay to test for compound auto fluorescence at 460 nm (blue) in HEK293 cells (AID 720678)
# How it was run: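 Blue-channel (Ex/Em 405/460 nm) intensity measured in HEK293 cultures after overnight compound exposure at 37C; signal expressed relative to triamterene. Cells plated 2,000 per well in 10% dialyzed FBS medium and allowed 4-5 hr to attach.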
structure (smiles),measurement,setting,value
CCCCCCCCCCCC(=O)N(C)CC(=O)O,Potency,[1],inactive
same,"activity change, negative = cytotoxicity",[2],23.9% [at 8.08 µM] (inactive)
same,Potency,[3],inactive
same,"ratio activity, negative = MMP loss",[4],7.77% [at 8.08 µM] (inactive)
same,outcome,[5],inactive
same,outcome,[6],inactive
same,outcome,[7],inactive
same,outcome,[8],inactive
same,Potency,[9],inactive
same,outcome,[10],inactive
same,outcome,[11],inactive
same,outcome,[12],inactive
same,Potency,[13],inactive
same,outcome,[14],inactive
same,Potency,[15],inactive
same,outcome,[16],inactive
same,"activity change, negative = inhibition",[17],-13% [at 7.04 µM] (inactive)
OC[C@H]1O[C@@H](Oc2ccc(O)cc2)[C@H](O)[C@@H](O)[C@@H]1O,Potency,[2],inactive
same,Potency,[18],inactive
same,Potency,[3],inactive
same,Potency,[4],inactive
same,outcome,[5],inactive
same,outcome,[6],inactive
same,outcome,[7],inactive
same,outcome,[8],inactive
same,Potency,[9],inactive
same,outcome,[10],inactive
same,outcome,[11],inactive
same,outcome,[12],inactive
same,Potency,[13],inactive
same,outcome,[14],inactive
same,Potency,[15],inactive
N#CCC(=O)O,Potency,[1],inactive
same,Potency,[2],inactive
same,outcome,[5],inactive
same,outcome,[6],inactive
same,Potency,[19],inactive
same,outcome,[7],inactive
same,outcome,[8],inactive
same,Potency,[9],inactive
same,outcome,[10],inactive
same,outcome,[11],inactive
same,outcome,[12],inactive
same,Potency,[13],inactive
same,outcome,[14],inactive
same,Potency,[15],inactive
same,outcome,[16],inactive
same,Potency,[17],inactive
CN=C(NC#N)NCCSCc1nc[nH]c1C,Potency,[18],inactive
same,Potency,[3],inactive
same,Potency,[4],inactive
same,outcome,[5],inactive
same,outcome,[6],inactive
same,outcome,[7],inactive
same,outcome,[8],inactive
same,outcome,[10],inactive
same,outcome,[11],inactive
same,outcome,[12],inactive
same,Potency,[13],inactive
same,outcome,[14],inactive
same,Potency,[15],inactive
CO[Si](CCCNCCN)(OC)OC,Potency,[2],inactive
same,Potency,[18],inactive
same,Potency,[3],inactive
same,Potency,[4],inactive
same,outcome,[5],inactive
same,outcome,[6],inactive
same,Potency,[19],inactive
same,outcome,[7],inactive
same,outcome,[8],inactive
same,Potency,[9],inactive
same,outcome,[10],inactive
same,outcome,[11],inactive
same,outcome,[12],inactive
same,Potency,[13],inactive
same,outcome,[14],inactive
same,Potency,[15],inactive
CC(=O)C(C)C,Potency,[2],inactive
same,Potency,[18],inactive
same,Potency,[3],inactive
same,Potency,[4],inactive
same,outcome,[5],inactive
same,outcome,[6],inactive
same,outcome,[7],inactive
same,outcome,[8],inactive
same,Potency,[9],inactive
same,outcome,[10],inactive
same,outcome,[11],inactive
same,outcome,[12],inactive
same,Potency,[13],inactive
same,outcome,[14],inactive
same,Potency,[15],inactive
same,outcome,[16],inactive
same,Potency,[17],inactive
OC1CCCCC1,Potency,[2],inactive
same,outcome,[5],inactive
same,outcome,[6],inactive
same,outcome,[7],inactive
same,outcome,[8],inactive
same,Potency,[9],inactive
same,outcome,[10],inactive
same,outcome,[11],inactive
same,outcome,[12],inactive
same,Potency,[13],inactive
same,outcome,[14],inactive
same,Potency,[15],inactive
same,outcome,[16],inactive
same,Potency,[17],inactive
O=C1O[C@H]([C@H](O)CO)C(O)=C1O,Potency,[3],inactive
same,Potency,[4],inactive
same,outcome,[5],inactive
same,outcome,[6],inactive
same,outcome,[7],inactive
same,outcome,[8],inactive
same,Potency,[9],inactive
same,outcome,[10],inactive
same,outcome,[11],inactive
same,outcome,[12],inactive
same,Potency,[13],inactive
same,outcome,[14],inactive
same,Potency,[15],inactive
same,outcome,[16],inactive
same,Potency,[17],inactive
O=C(O)C1=NN(c2ccc(S(=O)(=O)O)cc2)C(=O)C1,Potency,[2],inactive
same,Potency,[18],inactive
same,Potency,[3],inactive
same,Potency,[4],inactive
same,outcome,[5],inactive
same,outcome,[6],inactive
same,outcome,[7],inactive
same,outcome,[8],inactive
same,Potency,[9],inactive
same,outcome,[10],inactive
same,outcome,[11],inactive
same,outcome,[12],inactive
same,Potency,[13],inactive
same,outcome,[14],inactive
same,Potency,[15],inactive
same,outcome,[16],inactive
same,Potency,[17],inactive
C=C1C[C@]23C[C@@]1(O)CC[C@H]2[C@@]12C=C[C@H](O)[C@@](C)(C(=O)O1)[C@H]2[C@@H]3C(=O)O,Potency,[2],inactive
same,Potency,[18],inactive
same,Potency,[3],inactive
same,Potency,[4],inactive
same,outcome,[5],inactive
same,outcome,[6],inactive
same,Potency,[19],inactive
same,outcome,[7],inactive
same,outcome,[8],inactive
same,Potency,[9],inactive
same,outcome,[10],inactive
same,outcome,[11],inactive
same,outcome,[12],inactive
same,Potency,[13],inactive
same,outcome,[14],inactive
same,Potency,[15],inactive
same,outcome,[16],inactive
same,Potency,[17],inactive
CCCOCC(C)O (configuration not stated),Potency,[2],inactive
same,Potency,[18],inactive
same,Potency,[3],inactive
same,Potency,[4],54.5 µM (active) and inactive
same,outcome,[5],inactive
same,outcome,[6],inactive
same,outcome,[7],inactive
same,outcome,[8],inactive
same,Potency,[9],inactive
same,outcome,[10],inactive
same,outcome,[11],inactive
same,outcome,[12],inactive
same,Potency,[13],inactive
same,outcome,[14],inactive
same,Potency,[15],inactive
CCOC(=O)CC(=O)OCC,Potency,[2],inactive
same,Potency,[18],inactive
same,Potency,[3],inactive
same,Potency,[4],inactive
same,outcome,[5],inactive
same,outcome,[6],inactive
same,outcome,[7],inactive
same,outcome,[8],inactive
same,Potency,[9],inactive
same,outcome,[10],inactive
same,outcome,[11],inactive
same,outcome,[12],inactive
same,Potency,[13],inactive
same,outcome,[14],inactive
same,Potency,[15],inactive
same,outcome,[16],inactive
same,Potency,[17],inactive
Nc1cccc(N)n1,Potency,[3],inactive
same,Potency,[4],14.8 µM (active) and 48.6 µM (active)
same,outcome,[5],inactive
same,outcome,[6],inactive
same,outcome,[7],inactive
same,outcome,[8],inactive
same,outcome,[10],inactive
same,outcome,[11],inactive
same,outcome,[12],inactive
same,Potency,[13],inactive
same,outcome,[14],inactive
same,outcome,[16],inactive

# From PubChem BioAssay (Tox21)
